# Test results: PubChem BioAssay (NCATS)
# “And” between values parts separate entries of the source, which are not always exact repeats. Identical values can stand only once. Values without a mark were called inactive. Records with an inconclusive call do not appear. Some compounds were tested as several samples or in several runs, with calls that do not always agree. The source made the active and inactive calls. Unless noted, the call rests on the fitted dose curve; in most records, active means well fitted curve in the direction sought with a large enough effect; inconclusive means small, poorly fitted or top-dose-only effect, or another doubt; inactive means no such curve, though single readings can be large; an effect the other way counts as inactive or inconclusive.
# Assays:
# [1] = test system: PA-1; test: Primary qHTS to identify gynecologic anti-cancer compounds using libraries of approved drugs and bioactive compounds (AID 1345084); conditions: Gynecologic cancer cell panel viability, ATPlite luminescence, 48 h; series mostly up to 57.5 µM; further: nearly all actives have a fitted effect of over 55% in size; further: potency means the concentration at half of the fitted maximal effect
# How it was run: (§1)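 Cells, 1,000 per well, were allowed to settle for 16 h at 37 C before compound addition. Five concentrations were tested for 48 h, and viability was read by ATPlite luminescence after 15 min at room temperature.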
# [2] = test system: SKOV3; test: as above; conditions: Gynecologic cancer cell panel viability, ATPlite luminescence, 48 h; series mostly up to 57.5 µM
# How it was run: as §1
# [3] = test system: Tov-21-G; test: as above; conditions: Gynecologic cancer cell panel viability, ATPlite luminescence, 48 h; series mostly up to 57.5 µM
# How it was run: as §1
# [4] = test system: Tov112D; test: as above; conditions: Gynecologic cancer cell panel viability, ATPlite luminescence, 48 h; series mostly up to 57.5 µM
# How it was run: as §1
# [5] = Drug repurposing screens with cells derived from glioblastoma tumor samples (AID 1345199); conditions: GBM patient neurospheres viability, ATP luminescence, 48 h; further: nearly all actives have a fitted effect of over 40% in size; further: potency means the concentration at half of the fitted maximal effect; on activity, negative = cell killing: on the % scale 0 is the no-effect control and ±100 the full control effect
# How it was run: (§2)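 Primary testing used CD133+ neurospheres from four GBM patients, seven concentrations, 48 h exposure and ATP-based viability; confirmation added three slower-growing patient lines.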
# [6] = test system: astro; test: as above; conditions: viability, ATP luminescence, 48 h; series mostly up to 45.9 µM
# How it was run: as §2
# [7] = target: Nuclear receptor subfamily 1 group I member 2 (Rattus norvegicus) (UniProt Q9R1A7); test: qHTS assay for small molecule activators of the rat pregnane X receptor (rPXR) signaling pathway (AID 651751; call rule not given here; further: 0% is about no effect); conditions: rPXR reporter cells, luciferase (One-Glo), 24 h
# Sequence of Nuclear receptor subfamily 1 group I member 2 (Rattus norvegicus) (Q9R1A7 whole entry, looked up): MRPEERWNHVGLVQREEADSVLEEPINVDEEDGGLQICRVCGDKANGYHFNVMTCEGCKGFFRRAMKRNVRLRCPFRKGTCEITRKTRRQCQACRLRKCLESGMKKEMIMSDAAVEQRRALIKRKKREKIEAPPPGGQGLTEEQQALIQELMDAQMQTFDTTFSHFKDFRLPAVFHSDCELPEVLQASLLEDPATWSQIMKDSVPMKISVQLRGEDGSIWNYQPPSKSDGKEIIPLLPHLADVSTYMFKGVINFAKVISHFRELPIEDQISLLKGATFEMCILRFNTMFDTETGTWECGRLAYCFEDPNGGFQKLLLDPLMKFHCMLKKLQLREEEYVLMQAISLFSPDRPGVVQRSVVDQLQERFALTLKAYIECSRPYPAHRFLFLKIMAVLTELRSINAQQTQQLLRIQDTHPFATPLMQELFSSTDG
# [8] = qHTS assay for small molecule activators of the human pregnane X receptor (PXR) signaling pathway (AID 720659; call rule not given here; further: 0% is about no effect)
# [9] = at 45.9 µM (top of the series), tumour line B
# [10] = at 45.9 µM (top of the series), tumour line D
# [11] = at 91.6 µM (top of the series), tumour line B
# [12] = at 46 µM (top of the series), tumour line A
compound,measurement,setting,value
CCOP(=S)(OCC)Oc1ccc2c(C)c(Cl)c(=O)oc2c1,Potency,[1],inactive
same,outcome,[2],inactive
same,Potency,[3],inactive
same,Potency,[4],inactive
same,"activity, negative = cell killing",[5]; [9],-3.04%
same,"activity, negative = cell killing",[5]; [10],6.08%
same,Potency,[6],inactive
O=C1c2ccccc2C(=O)c2ccccc21,Potency,[1],inactive
same,outcome,[2],inactive
same,Potency,[3],inactive
same,Potency,[4],inactive
same,"activity, negative = cell killing",[5]; [9],4.04%
same,"activity, negative = cell killing",[5]; [10],-17.8%
same,max response,[7],4.64%
C[C@]12CCC(=O)C=C1CC[C@@H]1[C@H]3CC[C@](C)(O)[C@@]3(C)CC[C@@H]12,Potency,[3],inactive
same,"activity, negative = cell killing",[5]; [11],-15.6%
same,Potency,[5]; tumour line A,39.8 µM (active)
same,Potency,[6],inactive
O=C(O)/C=C\C(=O)O,"activity, negative = cell killing",[5]; [9],0.272%
same,"activity, negative = cell killing",[5]; [10],-6.85%
same,"activity, negative = cell killing",[5]; [12],-28.3%
same,"activity, negative = cell killing","[5]; at 46.1 µM (top of the series), tumour line C",3.02%
same,Potency,[6],inactive
CC(C)=CC1C(C(=O)OCN2C(=O)C3=C(CCCC3)C2=O)C1(C)C (configuration not stated),Potency,[1],inactive
same,Potency,[3],inactive
same,Potency,[4],inactive
same,"activity, negative = cell killing",[5]; [9],-18.8%
same,"activity, negative = cell killing",[5]; [10],-12.7%
same,Potency,[6],inactive
O=C1Nc2ccc(Cl)cc2C(c2ccccc2Cl)=NC1O (configuration not stated),"activity, negative = cell killing",[5]; [9],0.661%
same,"activity, negative = cell killing",[5]; [10],-9.55%
same,"activity, negative = cell killing",[5]; [12],-25.3%
CC(C)[C@H]1C(=O)N2CCC[C@H]2[C@]2(O)O[C@](NC(=O)[C@@H]3C[C@@H]4c5cccc6[nH]cc(c56)C[C@H]4N(C)C3)(C(C)C)C(=O)N12,"activity, negative = cell killing",[5]; [9],-21%
same,Potency,[5]; tumour line A,7.08 µM (active)
CCN(CCO)CCn1c(Cc2ccccc2)nc2c1c(=O)n(C)c(=O)n2C,Potency,[1],inactive
same,Potency,[3],inactive
same,Potency,[4],inactive
same,"activity, negative = cell killing",[5]; [9],-6.5%
same,"activity, negative = cell killing",[5]; [10],-3.15%
same,Potency,[6],inactive
Cc1nnc2n1-c1ccc(Cl)cc1C(c1ccccc1)=NC2,"activity, negative = cell killing",[5]; [10],7.45%
C[C@]12CCC(=O)C=C1CC[C@@H]1[C@@H]2CC[C@@]2(C)[C@H]1CC[C@]2(C)O,Potency,[1],inactive
same,Potency,[3],inactive
same,Potency,[4],inactive
same,"activity, negative = cell killing",[5]; [9],-4.4% and -14.4%
same,"activity, negative = cell killing",[5]; [10],-24.9% and -19.8%
same,Potency,[5]; tumour line A,12.6 µM (active) and 20 µM (active)
same,Potency,[6],inactive
COc1cc(CC(C)N)cc(OC)c1OC (configuration not stated),Potency,[1],2.51 µM (active)
same,Potency,[3],0.708 µM (active)
same,"activity, negative = cell killing","[5]; at 108 µM (top of the series), tumour line B",-12%
same,"activity, negative = cell killing","[5]; at 108 µM (top of the series), tumour line D",-16.2%
same,Potency,[6],inactive
COc1ccc2c(c1)C13CCCC[C@@H]1C(C2)N(C)CC3 (some centres not stated),"activity, negative = cell killing",[5]; [9],-6.27%
same,"activity, negative = cell killing",[5]; [10],-5.01%
same,Potency,[5]; tumour line A,35.5 µM (active)
same,Potency,[6],inactive
CN[C@@H](C)Cc1ccccc1,"activity, negative = cell killing","[5]; at 91.6 µM (top of the series), tumour line A",-24.4%
same,"activity, negative = cell killing",[5]; [11],-1.76%
same,"activity, negative = cell killing","[5]; at 91.6 µM (top of the series), tumour line D",4.77%
CC(C)C[C@H](CN)CC(=O)O,"activity, negative = cell killing",[5]; [9],2.42%
same,"activity, negative = cell killing",[5]; [10],-14.3%
same,"activity, negative = cell killing",[5]; [12],-19.6%
same,Potency,[6],inactive
CCN(CC)C(=O)[C@@H]1C=C2c3cccc4[nH]cc(c34)C[C@H]2N(C)C1,Potency,[3],inactive
same,Potency,[4],inactive
same,"activity, negative = cell killing",[5]; [9],-17.8%
same,"activity, negative = cell killing","[5]; at 194 µM (top of the series), tumour line B",-16.6%
same,Potency,[6],inactive
COC(=O)C(c1ccccc1)C1CCCCN1 (configuration not stated),"activity, negative = cell killing",[5]; [9],-10.4%
same,"activity, negative = cell killing",[5]; [10],3.11%
same,"activity, negative = cell killing",[5]; [12],-16.7%
same,max response,[7],1.26% and 1.36%
same,outcome,[8],inactive
COP(=S)(OC)Oc1ccc(SC)c(C)c1,outcome,[2],inactive
same,Potency,[3],inactive
same,Potency,[4],inactive
same,"activity, negative = cell killing",[5]; [9],-12.6%
same,"activity, negative = cell killing",[5]; [10],-10.9%
same,"activity, negative = cell killing",[5]; [12],-25.3%
same,Potency,[6],inactive
same,max response,[7],-3.65% and 2.94%
same,outcome,[8],inactive
CN1C(=O)C(O)N=C(c2ccccc2)c2cc(Cl)ccc21 (configuration not stated),"activity, negative = cell killing",[5]; [9],2.89%
same,"activity, negative = cell killing",[5]; [10],-6.26%
same,"activity, negative = cell killing",[5]; [12],-24.3%
CN1C[C@H](C(=O)N[C@]2(C)O[C@@]3(O)[C@@H]4CCCN4C(=O)[C@H](Cc4ccccc4)N3C2=O)C=C2c3cccc4[nH]cc(c34)C[C@H]21,"activity, negative = cell killing",[5]; [9],-13.4%
same,Potency,[5]; tumour line A,14.1 µM (active)
same,max response,[7],10% and -0.133%
CCCCCN(C)CCC(O)(P(=O)(O)O)P(=O)(O)O,"activity, negative = cell killing",[5]; [9],-6.41%
same,"activity, negative = cell killing",[5]; [10],-6.48%
same,"activity, negative = cell killing",[5]; [12],-14.8%
